This is an account of results in PubChem BioAssay AID652251 (National Center for Advancing Translational Sciences (NCATS), 2013).

Structures are written as SMILES. Activity calls are given as the source filed them.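 How the source made its calls: active means lowers cyclin D1 in cells by half at 5 µM or less; inconclusive means half-effect dose above 5 µM but under 10 µM; inactive means half-effect dose of 10 µM or more.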

The assay is described as follows: qHTS for Inhibitors of Ubiquitin-specific Protease USP2a Using CHOP2 as the Reporter: Cyclin D1 Western Blot. As to conditions: HCT116 cyclin D1 western blot. An excerpt: Homeostasis of cellular proteins is maintained through a combination of synthesis and degradation. The pathway that accounts for the majority of protein degradation is the ubiquitin-proteasomal pathway. Ubiquitin (Ub) is highly conserved in all cells and the generation of a multi-Ub chain typically targets proteins for degradation by the proteasome. However, ubiquitination is highly reversible and dynamic. Deubiquitination, the reverse process, is catalyzed through the action of enzymes referred to as isopeptidases or deubiquitinating enzymes (DUBs). This group of enzymes is collectively responsible for maintaining adequate pools of free ubiquitin and regulating the ubiquitination status of cellular proteins. The class of DUBs referred to as the ubiquitin-specific proteases (USP) family functions endoproteolytically to cleave Ub chains from a wide range of protein substrates. USP2a deubiquitinates fatty acid synthase (FASN) which has recently been identified as an emerging oncology target. […] To further visualize and quantitate the effect of compounds on cell proliferation, a colony forming or clonogenic assay was performed in 6-well plates using HCT116 cells. […] The colonies were visualized on the Typhoon imager (GE) using Cy5 detection, and quantitated with the associated software. […]
. […] Protein levels were quantified using ImageJ.
Consider `Cc1ccc(S(=O)(=O)Nc2cc(C(F)(F)F)ccc2C(=O)Nc2nc(-c3ccccc3)cs2)cc1`, for which the Potency was 0.97 µM (active).
